p53ts 32C tox: qHTS Screen for Compounds that Selectively Target Cancer Cells with p53 Mutations: Cytotoxicity of p53ts Cells at the Permissive Temperature; H1299-p53A138V at 32C, ATP luminescence viability, 24 h; AID 924, 2007; 0.93% of 130,000 active; Potency, µM (doses to about 46.1 µM), for inactives: at the highest dose activity change, negative = cytotoxicity, most hits filed as cytotoxic;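 note: 0% = DMSO and -100% = full killing by reference compound; nearly all actives have a fitted effect of over 55% in size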
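H1299-p53 A138V cells (temperature-sensitive p53) exposed 24 h to up to 46 uM compound at 32C, where p53 is wild-type in conformation. Viability read as ATP luminescence and normalised to DMSO and 100 uM tamoxifen. AC50 fitted with the Hill equation.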
Tau filament bind: qHTS Assay for Tau Filament Binding; Microtubule-associated protein tau (Homo sapiens), P10636; recombinant tau filaments, thioflavin S fluorescence, 15 h; filaments grown with octadecylsulfate alongside compound; Potency, µM (highest dose often 57.1 µM), for inactives: top-dose activity change, negative = inhibition; 2% of 71,000 active; AID 596, 2007;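 note: % is set by controls: 0 for no effect and ±100 for the full control effect; actives lower thioflavin S fluorescence by blocking filaments or displacing dye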
Target sequence (P10636 whole entry, looked up): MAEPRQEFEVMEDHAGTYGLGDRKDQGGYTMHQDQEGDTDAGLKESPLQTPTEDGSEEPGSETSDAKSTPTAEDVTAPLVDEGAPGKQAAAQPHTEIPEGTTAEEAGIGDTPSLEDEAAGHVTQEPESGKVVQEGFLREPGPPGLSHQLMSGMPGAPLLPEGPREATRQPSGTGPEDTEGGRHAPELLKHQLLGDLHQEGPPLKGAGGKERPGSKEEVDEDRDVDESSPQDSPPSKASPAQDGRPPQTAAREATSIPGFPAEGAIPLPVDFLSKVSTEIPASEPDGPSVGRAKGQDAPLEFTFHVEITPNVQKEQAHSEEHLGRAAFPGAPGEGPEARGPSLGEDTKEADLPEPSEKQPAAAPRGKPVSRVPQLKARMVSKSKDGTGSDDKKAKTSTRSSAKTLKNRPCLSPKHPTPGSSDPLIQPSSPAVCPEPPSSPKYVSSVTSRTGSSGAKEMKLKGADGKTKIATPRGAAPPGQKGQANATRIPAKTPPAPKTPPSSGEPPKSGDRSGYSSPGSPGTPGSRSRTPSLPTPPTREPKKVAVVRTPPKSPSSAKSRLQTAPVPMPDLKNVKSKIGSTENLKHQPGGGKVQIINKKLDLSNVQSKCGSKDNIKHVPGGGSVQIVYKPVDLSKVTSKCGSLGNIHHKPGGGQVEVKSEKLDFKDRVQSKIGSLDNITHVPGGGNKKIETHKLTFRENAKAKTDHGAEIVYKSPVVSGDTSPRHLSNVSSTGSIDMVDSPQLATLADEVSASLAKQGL
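Recombinant tau protein (human, 1 uM final) plus 30 uM ODS in HEPES pH 7.4 with NaCl, DTT and thioflavine S. Compound present from the start; fluorescence at 510 nm after 15 h, 37 C.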
p53ts 39C tox: qHTS Screen for Compounds that Selectively Target Cancer Cells with p53 Mutations: Cytotoxicity of p53ts Cells at the Nonpermissive Temperature | H1299-p53A138V viability at 39C, ATP luminescence, 24 h | Potency, µM (titrated, usually from 46.1 µM), for inactives: top-dose activity change, negative = cell killing, hits mostly cytotoxic | 1.5% of 130,000 active | AID 902, 2007; note: % is set by controls: 0 for no effect and ±100 for the full control effect; nearly all actives have a fitted effect of over 55% in size
Peg3 imprint: qHTS Assay for Compounds that Induce Erasure of Genomic Imprints; 0.02% of 110,000 active; mouse ES Peg3-LacZ reporter, beta-gal luminescence, 40 h; Potency, µM (series often up to 60.7 µM), inactives show top-dose activity change, positive = activation, hits mostly activators; AID 1948, 2009
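Gelatin-coated wells received 300 freshly trypsinized female ES cells with a Peg3LacZ-Neo reporter on the maternal allele, then incubated 40 hours at 37C. BetaGlo was added for 5 minutes at room temperature before a single luminescence read.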
FLuc inh: qHTS Assay for Inhibitors of Firefly Luciferase | purified firefly luciferase, luminescence, 8 min | Potency, µM (highest dose often 57.1 µM), for inactives: at the highest dose activity change, negative = inhibition, hits mostly inhibitors | 2.2% of 72,000 active; note: % is set by controls: 0 for no effect and ±100 for the full control effect; nearly all actives have a fitted effect of over 40% in size
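Firefly luciferase (PKLight detection mix) with 10 uM ATP in pH 7.2 imidazole buffer (KCl, MgCl2, Tween 20, BSA). Compounds tested across a concentration series (qHTS). Luminescence read after 8 min at ambient temperature.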
* = called active by the depositor; u = inconclusive; x = not tested or not shown; [ ] = remark or other dose. Hits are enriched below; roughly 3.4% of the tested compounds scored in any of these assays. Calls come from the whole dose curve; as a rule, active = well fitted curve in the direction sought with a large enough effect; inconclusive = small, poorly fitted or top-dose-only effect, or another doubt; inactive = no such curve, though single readings can be large; an effect the other way counts as inactive or inconclusive. Potency is the fitted concentration of half-maximal effect.

SMILES	p53ts 32C tox	Tau filament bind	p53ts 39C tox	Peg3 imprint	FLuc inh
COc1ccc(CNC(=O)CSc2n[nH]c(-c3ccc(OC)cc3)n2)cc1	1.9%	x	-17.1%	-5.6%[10.9 µM]	x
COc1ccc(NC(=O)CSc2oc(-c3ccc(C)cc3)nc2S(=O)(=O)c2ccc(C)cc2)c(OC)c1	5.1%	x	-10.1%	-12.8%[10.9 µM]	x
Cc1c2cnn(CC(=O)NCc3ccc(F)cc3)c(=O)c2c(C)n1Cc1ccccc1Cl	-17.3%	x	u	-9.5%[10.9 µM]	x
Cc1ccc(C(=O)O)c(C(=O)Nc2nc(C)cs2)c1	2.1%	-11.6%	4.0%	x	5.3%
Cc1cc(C(=O)O)ccc1-n1c(C)ccc1C	1.1%	-5.6%	6.1%	-7.2%	1.9%
CCOC(=O)CNC(=O)c1sc(NC(=O)c2ccccc2)nc1C	-8.0%	x	-6.7%	x	x
Cc1cccc(NC(=O)c2ccccc2O)c1C	u	-8.5%[11.4 µM]	12.1%	-33.5%	-26.7%
O=C(NCCCNCCCNC(=O)c1ccccn1)c1ccccn1	1.6%	-8.1%	1.0%	-14.7%	-2.0%
Cc1csc(NC(=O)c2ccccc2O)n1	u	-3.2%	u	-68.0%	25.1µM*
O=C(O)c1c(Cl)c(Cl)c(Cl)c(Cl)c1-c1c2cc(I)c(=O)c(I)c-2oc2c(I)c(O)c(I)cc12	x	x	x	-24.0%	x
CCNc1ncc2nc(-c3ccc(OC)cc3)c(=O)n(CCc3ccccc3)c2n1	-27.0%	46.7%	-17.3%	-5.1%	-2.2%[11.4 µM]
O=S(=O)(c1cccc2c(I)cccc12)N1CCCNCC1	-21.3%	11.5%	u	-6.9%	-11.3%
COc1ccccc1-c1cc(-c2cc(Cl)ccc2O)n[nH]1	x	x	x	x	0.0%[25.5 µM]
Oc1ccc(-c2csc(NCc3ccco3)n2)cc1	-3.4%	-10.6%	-29.7%	-28.2%	25.1µM*
OC1CC2CC[C@H](C1)N2CCCN1c2ccccc2Sc2ccc(Cl)cc21 (some centres not stated)	2.0%[9.22 µM]	-17.1%[11.4 µM]	1.6%[9.22 µM]	-12.6%[10.9 µM]	0.0%[11.4 µM]
Cc1nn(-c2cc(N3CCCCC3)ccc2N)c(=O)c2ccccc12	2.5%	u	8.8%	-18.3%	-0.9%
O=C(Nc1ccc(Br)cc1)c1ccc(F)c(S(=O)(=O)NC2CCCCCC2)c1	u	x	12.6µM*	-25.2%[10.9 µM]	x
CN(C)S(=O)(=O)c1ccc(NC(=O)c2ccccn2)cc1	12.6µM*	1.0%	10µM*	21.9%	u
CCC(=O)Nc1ccc(NC(=O)c2ccco2)cc1	12.6µM*	-3.7%	10µM*	-34.3%	u
CC(=O)c1cc(-c2ccc(F)cc2)n(CCC(=O)NCc2ccccc2C)c1C	-5.2%	x	-17.0%	-9.2%[10.9 µM]	x
CC(=Nc1ccc(O)cc1)c1sc2ccccc2c1O	u	-4.5%	u	-65.0%	7.94µM*
COc1ccccc1-n1cc(C(=O)NCC(=O)N2CCN(c3ccccc3)CC2)c2ccccc2c1=O	12.6µM*	3.4%	12.6µM*	-17.2%	2µM*
O=C(O)c1ccc2cc(-c3ccc(O)c(C45CC6CC(CC(C6)C4)C5)c3)ccc2c1	20µM*	x	u	-27.0%	x
COc1ccc2oc(C(=O)C3CC3)c(N)c2c1	-19.3%	-11.3%	-17.2%	-34.3%	25.1µM*
CCC(=O)Nc1cccc(-c2nc3ccccc3c(=O)o2)c1	12.6µM*	1.4%	10µM*	-48.2%	u
CNC(=O)[C@@H]1O[C@@H](n2cnc3c(NCc4cccc(I)c4)ncnc32)[C@H](O)[C@@H]1O	6.2%	6.5%	-18.0%	x	2.8%
COCCCNC(=O)c1ccc(Cn2c(SCc3ccc(F)cc3)nc3cccnc32)cc1	11.2µM*	x	x	x	x
COc1ccc(NC(=O)c2oc3ccc(S(=O)(=O)N(C)C4CCCCC4)cc3c2C)cc1Cl	3.5%	x	-9.3%	-15.8%[10.9 µM]	x
Cc1cccc(NC(=O)c2cnc3sccn3c2=O)c1	7.94µM*	-10.1%	10µM*	-19.6%	10µM*
Cc1ccc(/C=C/C(=O)Nc2ccccc2C(N)=O)o1	7.94µM*	x	5.01µM*	-42.1%[10.9 µM]	x
